HT1080 IDH1KD tx: toxicity to HT-1080 IDH1 knockdown cells (counter line). Potency, µM (titrated, usually from 46.1 µM), without a hit: at the highest dose activity, negative = toxicity, actives largely listed as cytotoxic. 360,000 tested, 2% active. HT-1080 IDH1 knockdown viability, ATP luminescence, 48 h;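 further: 0% = DMSO wells and -100% = cell-free medium wells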
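% activity derives from luminescence (CellTiter-Glo), normalised to DMSO and no-cell wells. HT-1080-IDH1KD cells, 750/well, had 48 h compound exposure at 37 °C.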
KB-3-1 cytotox: kills parental KB-3-1 adenocarcinoma cells; 400,000 tested, 1.4% active; Potency, µM (highest dose often 46.1 µM), hits mostly cytotoxic; KB-3-1 viability, CellTiter-Glo ATP luminescence, 72 h; further: on the % scale 0 is the no-effect control and ±100 the full control effect; nearly all actives have a fitted effect of over 60% in size
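Cells are dispensed, compounds pinned in, plates held at 37 °C for 72 h, then CellTiter-Glo is added and luminescence read after 10 minutes. Cell line: parental KB-3-1 in phenol-red-free DMEM, 10% FBS.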
SW480 rerep: inducers of DNA re-replication in SW480 colon cancer cells; SW480 DNA re-replication, Hoechst DNA content imaging, 48 h; Potency, µM (titrated, usually from 46.1 µM), without a hit: at the top dose re-replication activation, most hits filed as activators; 340,000 tested, 1.8% active; AID 624297; further: % of control where 0% means no effect; nearly all actives have a fitted effect of over 55% in size
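Hoechst fluorescence of nuclei (405 nm excitation, 500-530 nm emission) measured by plate-scanning imager after 48 hr compound exposure at 37 C; re-replication scored as increased number of nuclei with elevated intensity.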
MCF10A rerep: inducers of DNA re-replication in MCF 10A breast cells | MCF 10A DNA re-replication, Hoechst nuclear intensity, 48 h | Potency, µM (doses to about 46.1 µM), inactives show at the top dose activity, positive = re-replication, usual class: activators | 350,000 tested, 2.9% active | AID 624296; further: % of control where 0% means no effect; nearly all actives have a fitted effect of over 50% in size
KB-V1 MDR tox: kills drug-selected multidrug resistant KB-V1 cells. KB-V1 MDR cells viability, CellTiter-Glo, 72 h. Potency, µM (top dose mostly 46.1 µM), most hits filed as cytotoxic. 400,000 tested, 3.4% active; further: on the % scale 0 is the no-effect control and ±100 the full control effect; nearly all actives have a fitted effect of over 60% in size
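In this primary screen, KB-V1 cells overexpressing P-gp are incubated with library compounds (lowest to highest concentration) for 72 h at 37 degrees C before a luminescent ATP viability read.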
HT1080-NT tox: kills 2HG-producing HT-1080-NT fibrosarcoma cells; 360,000 tested, 1.6% active; Potency, µM (highest dose often 46.1 µM), inactives show top-dose activity, negative = less viability, actives largely listed as cytotoxic; AID 686970; HT-1080-NT fibrosarcoma viability, CellTiter-Glo ATP luminescence, 48 h;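 further: NT is the 2HG producing partner of a matched IDH1 knockdown line; 0% = DMSO-treated cells and -100% = media-only wells without cells; nearly all actives have a fitted effect of over 55% in size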
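750 cells/well, RPMI + 5% FBS; 2 h settle, compound pin-transfer, 48 h at 37 degrees C. CellTiter-Glo 10 min RT, luminescence. Normalized to DMSO and media-only wells.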
Starred values were filed as active, the others as inactive; i = inactive; u = inconclusive; x = not tested or not shown; [ ] = dose if it differs, or a comment. A selection: hits, their analogues and other compounds. The true share with any hit is near 7.9%. The call rests on the fitted dose curve; in most records, active means well fitted curve in the direction sought with a large enough effect; inconclusive means small, poorly fitted or top-dose-only effect, or another doubt; inactive means no such curve, though single readings can be large; an effect the other way counts as inactive or inconclusive. Potency means the concentration at half of the fitted maximal effect.

SMILES	HT1080 IDH1KD tx	KB-3-1 cytotox	SW480 rerep	MCF10A rerep	KB-V1 MDR tox	HT1080-NT tox
COC(=O)c1ccccc1NC(=O)Nc1ncccc1C	5%	i	21µM*	2%	i	0%
CCOc1[nH]n(-c2ccccc2)c(=O)c1C=Nc1ccc(OC)cc1	-14%	i	-8%	-3%	i	-8%
CCn1c(C(=O)NCCCc2ccccc2)cc2sccc21	-10%	i	0%	14%	u	2%
O=S(=O)(c1ccccc1)c1ncc(C(F)(F)F)cc1Cl	16µM*	i	u	6.3µM*	i	u
O=C(Oc1ccc(Cl)c2cccnc12)c1ccco1	u	u	u	7.3µM*	u	u
Cc1cc(NC(=O)Nc2cccc(C(F)(F)F)c2)n(C)n1	0%	i	-6%	23%	i	7%
COC(=O)c1c(NC(=O)c2ccc(C)cc2)sc(Cc2ccccc2)c1C	1%	i	0%	20%	i	12%
O=C(CN1CCN(S(=O)(=O)c2ccccc2)CC1)Nc1ccccc1C(=O)c1ccccc1	u	u	-3%	7%	3.7µM*	-28%
COc1ccc(C2c3ccc(O)cc3Oc3ncn(Cc4ccco4)c(=N)c32)cc1 (centres undefined)	-2%	u	1%	u	i	-6%
CCS(=O)(=O)N1CC(=O)N(c2cccc(Cl)c2C)C(C)(C(=O)NC2CCCCC2)C1 (centres undefined)	x	i	x	x	i	x
Cn1ncc2c(O/N=C(\N)c3ccc(C(F)(F)F)cc3)ncnc21	16µM*	u	7.3µM*	u	u	21µM*
O=C(NCc1ccccc1Cl)C1CCN(C(=O)N2CCOc3ccccc32)CC1	x	i	x	x	i	x
O=S(=O)(Nc1ccccc1N1CCCC1)c1ccccc1C(F)(F)F	-4%	i	x	x	i	1%
CCN1/C(=C/c2ccc3cc(C)ccc3[n+]2CC)Sc2ccc3sccc3c21	0.92µM*	2.6µM*	26%	6%	i	u
COc1ccc(OCC2c3cc(OC)c(OC)cc3CCN2C(=O)COc2ccc(Cl)cc2Cl)cc1 (centres undefined)	x	i	x	x	i	x
O=C(Nc1ccc(Cl)c([N+](=O)[O-])c1)C(NCCCO)c1ccccc1 (centres undefined)	1%	i	-1%	u	i	-5%
COc1ccc(S(=O)(=O)Nc2cc3c(cc2C(C)=O)OCO3)cc1	18µM*	7.3µM*	u	18µM*	u	u
O=C(Nc1ccc(N2CCCCC2)c(Cl)c1)c1ccc2c(c1)OCCO2	u	16µM*	-2%[9.22 µM]	u	u	u
CC(C)n1c(O)c(N=Nc2ccc(Cl)nn2)c2ccccc21	4%	i	-4%	0%	12µM*	-3%
CC(=O)Nc1ccc(-c2ccnc3c2CC(C(=O)Nc2ccccc2)O3)cc1 (centres undefined)	18µM*	21µM*	x	x	u	u
CCc1nnc(NC(=O)c2ccc(Cl)c(S(=O)(=O)N3CCc4ccccc43)c2)s1	-2%[9.24 µM]	21µM*	-6%	22%	13µM*	-14%
CCOC(=O)C1(Cc2ccccc2C(F)(F)F)CCN(Cc2ccc(COC)o2)CC1	u	18µM*	29%	u	u	u
O=C(Nc1ccc(-c2nc3ccccc3o2)cc1)c1ccc(N2C(=O)C3C4C=CC(C4)C3C2=O)cc1 (centres undefined)	0%	i	11%	u	4.1µM*	3%
Cc1cc(Cl)ccc1NS(=O)(=O)c1c(C(=O)N2CCCCCC2)c(C)n(C)c1C	x	i	x	x	i	x
CCCC(=O)Nc1cccc(NC(=O)c2ccc3c(c2)OCCO3)c1	-5%	i	u	u	i	8%
SMILES	HT1080 IDH1KD tx	KB-3-1 cytotox	SW480 rerep	MCF10A rerep	KB-V1 MDR tox	HT1080-NT tox
O=c1c2ccccc2nc(N/N=C/c2c(O)ccc3ccccc23)n1O	u	u	u	3.3µM*	i	u
COC(=O)c1ccc(Cn2c(C)c(C(=O)NCc3ccc([N+](=O)[O-])cc3)sc2=O)o1	-22%	i	x	x	u	0%
Cc1cnc(/C=C/c2ccc(N(C)C)cc2)cn1	x	i	x	x	i	x
COCc1nnc(NC(=O)C2CCN(C(=O)c3ccccc3)CC2)s1	x	i	x	x	i	x
COc1ccc(CCNC(=O)c2ccc(CN3CCC(Cc4ccccc4)CC3)cc2)cc1	-2%	i	-11%	10%	9.2µM*	-1%
Cc1ccc(Cn2c(CN3CCC(C(=O)NCC(C)c4ccccc4)CC3)cc3ccccc32)cc1 (centres undefined)	x	i	x	x	i	x
CSc1nnc2c3ccccc3n(CCc3ccccc3)c2n1	u	9.2µM*	u	u	i	-16%
O=C(Nc1ccc2c(c1)OCCO2)c1ccc(Br)c(S(=O)(=O)N2CCOCC2)c1	-23%	i	1%	u	u	-1%
O=C(CC(O)(c1ccccc1)C(F)(F)C(F)F)c1cccs1 (centres undefined)	5%	i	-21%	1%	i	-4%
O=c1[nH]ncc(N/N=C/c2ccccc2)c1Cl	-10%	i	1%	u	u	-16%
COc1ccc(CC(=O)NCc2ccccc2)cc1	8.2µM*	u	u	7.3µM*	i	u
COc1ccc(NC(=O)Cn2c(=O)n(CCCC(=O)NCc3ccccc3Cl)c(=O)c3ccccc32)c(OC)c1	x	i	x	x	i	x
COc1ccc(CNC(=O)Cn2c(=O)oc3cc(S(=O)(=O)NCc4ccccc4)ccc32)cc1	x	i	x	x	i	x
COCCCN1C(=O)c2oc3ccccc3c(=O)c2C12C(=O)N(C)c1ccccc12 (centres undefined)	x	i	x	x	i	x
CCCCn1nnc(NC(=S)NC(=O)c2ccc(-c3cccc(Cl)c3Cl)o2)n1	1%	u	-5%	14%	15µM*	-3%
Cc1ccc(CNC(=O)Cn2nnc(C(=O)Nc3cccc(C)c3C)c2N)cc1	u	i	0%	-4%	i	u
COc1ccc(NC(=O)c2nc(C)c(C3(C)CC(c4cccnc4)=NO3)s2)cc1 (centres undefined)	6.5µM*	4.6µM*	7.3µM*	u	u	u
CC(C)NC(=S)NN=C1CCC(c2ccccc2)CC1 (centres undefined)	12%	i	21µM*	-12%	i	7%

Screening data from PubChem.
